From PubChem BioAssay (Tox21)
Records with an inconclusive call do not appear. Where a call stands in place of a potency, no number is given. A number with no mark means an inactive call. Calls of active or inactive are those of the source. The call rests on the fitted dose curve; in most records, active means well fitted inhibition curve with a large enough effect in the repeat runs; inconclusive means weak or mixed curves, or effect the other way; inactive means no such curve, though single readings can be large or run the other way.

Biological target: Nuclear receptor ROR-gamma (Homo sapiens) (UniProt P51449)
Assay: qHTS assay to identify small molecule antagonists of the retinoid-related orphan receptor gamma (ROR-gamma) signaling pathway (AID 1159521; further: nearly all actives have a fitted effect of over 50% in size; on activity change, negative = inhibition: top concentration of the series differs between compounds)
Settings: Tet-on RORgamma CHO cells, RORE-luciferase, 16 h; series mostly up to 92.4 µM
From the text: U.S. Tox21 Program National Center for Advancing Translational Sciences [NCATS] NIH Chemical Genomics Center [NCGC] U.S. Environmental Protection Agency [EPA] National Institutes of Environmental Health Sciences [NIEHS] National Toxicology Program [NTP] U.S. Food and Drug Administration [FDA] Tox21 Assay Overview: Nuclear steroid hormone receptors are involved in many biological processes including inflammatory responses, cell proliferation, and apoptosis. Environmental factors or compounds disrupting these nuclear receptor pathways and gene expression may promote susceptibility to immunotoxicants and autoimmune diseases. One important group of these expression factors are the retinoid-related orphan receptors. To assess compounds that may interfere with the retinoid-related orphan receptor gamma (ROR-gamma) transcription factor, a cell-based luciferase assay was used. The CHO cell-based assay utilizes a TET-inducible ROR expression factor and ROR response element-LUC reporter gene. Reporter gene activity was induced using Doxycycline Hyclate and measured after 16 hr incubation. Tet-on ROR gamma CHO cells were used to screen against the Tox21 10K compound library for ROR gamma antagonists by quantification of decreased reporter gene activity in terms of decreased luminescence.
Tox21 Assay Protocol Summary: Tet-on ROR gamma CHO cells were dispensed at 1,000 cells in 4 uL of culture medium per well into white wall/solid bottom 1536-well plates using a Multidrop Combi (Thermo Scientific, Waltham, MA) dispenser. Following incubation at 37 C and 5% CO2 for 4 hr, 23 nL of compounds dissolved in DMSO, positive controls or DMSO only were transferred by a Pintool station (Kalypsys, San Diego, CA) and after 2 hr incubation at 37 C, one ul of 1 uM (final concentration) of Doxycycline Hyclate was added to all the wells by using a Flying Reagent Dispenser (FRD) (Aurora Discovery, San Diego, CA). After 16 hr incubation at 37 C and 5% CO2, 5 uL of ONE-Glo reagent (Promega Corporation, Madison, WI) was added to each assay plate using FRD. After 30 min incubation at room temperature, luminescence was quantified on a ViewLux plate reader (Perkin Elmer, Waltham, MA).
Potency means the concentration at half of the fitted maximal effect.

Compound | Potency | activity change, negative = inhibition
C=CC(=O)OCC(C)OCC(C)OCC(C)OC(=O)C=C (stereo not given) | 30.6 µM (active) | 
CCCC[C@H]1CN(CC2CCOCC2)C(=O)OC12CCN(C1(C)CCN(C(=O)c3c(C)ncnc3C)CC1)CC2 | inactive | 
COc1ccc2[nH]c(S(=O)Cc3ncc(C)c(OC)c3C)nc2n1 (stereo not given) | inactive | 
C=CC(=O)OCCOC(=O)CCC(=O)O | inactive | 
OCC1CC2CC1C1CCC(CO)C21 (stereo not given) | inactive | 
CCOC(=O)[C@H](CCc1ccccc1)N[C@H]1CCc2ccccc2N(CC(=O)O)C1=O | inactive | 
CCCCC(CC)COCCCN (stereo not given) | inactive | 
C=CCCCCCC | inactive | 
CC(C)NCC(O)COc1ccc(CC(N)=O)cc1 (stereo not given) | inactive | 
NC(=S)N/N=C/c1cccnc1 | inactive | 
O=C(O)Cc1sc(-c2ccccc2)nc1-c1ccc(Cl)cc1 | inactive | 
CC(C)(C)C(=O)OCOP(=O)(COCCn1cnc2c(N)ncnc21)OCOC(=O)C(C)(C)C | 11.9 µM (active) | 
c1ccc(CNCc2ccccc2)cc1 | inactive | 
CCCCCCCCCCCCCCCC(=O)OC/C=C(C)/C=C/C=C(C)/C=C/C1=C(C)CCCC1(C)C | inactive | 
CCCCCCCCCCCCCCCCCBr |  | 24.8% [at 19 µM]
CCCOc1ccc2nc(NC(=O)OC)[nH]c2c1 | inactive | 
CN(c1nccc(=O)[nH]1)C1CCN(c2nc3ccccc3n2Cc2ccc(F)cc2)CC1 | inactive | 
C[Si](C)O[Si](C)(C)O[Si](C)(C)O[Si](C)C | inactive | 
CN1CCC(=C2c3ccccc3C=Cc3ccccc32)CC1 | inactive | 
Cn1c(=O)c2c(ncn2CC(O)CO)n(C)c1=O (stereo not given) | inactive | 

Compound | Potency | activity change, negative = inhibition
CCCCCCOC(=O)CCC | inactive | 
Cc1cc(C)c(S(=O)(=O)O)cc1N=Nc1cc(S(=O)(=O)O)c2ccccc2c1O | inactive | 
CC(C)CCCCCCOC(=O)c1ccc(C(=O)OCCCCCCC(C)C)c(C(=O)OCCCCCCC(C)C)c1 | inactive | 
NCCCOCCOCCOCCCN | 17.2 µM (active) | 
CCCCCCCCCCCCCCCBr | inactive | 
O=S1(=O)N=C(O)c2ccccc21 | inactive | 
CCN(CC)CCNC(C(=O)OCCC(C)C)c1ccccc1 (stereo not given) | inactive | 
CC(C)=CCCC(C)CC=O (stereo not given) | inactive | 
CCN(CC)C(C)CN1c2ccccc2Sc2ccccc21 (stereo not given) | inactive | 
O=C1c2cccc(O)c2C(=O)c2c(O)cc(CO)cc21 | inactive | 
OCCC1CCCCN1 (stereo not given) | inactive | 
CC(CN)CCCN (stereo not given) | inactive | 
CN(C)CC[C@@H](c1ccc(Br)cc1)c1ccccn1 | inactive | 
CN(C)C/C=C(/c1ccc(Br)cc1)c1cccnc1 | inactive | 
Cc1ccccc1N=Nc1ccc(N=Nc2c(O)ccc3ccccc23)c(C)c1 | inactive | 
c1ccc(-c2nc[nH]c2-c2ccccc2)cc1 | inactive | 
O=S(=O)(O)c1ccc(O)c2ncccc12 | inactive | 
CCC(C)N(C)C(=O)c1cc2ccccc2c(-c2ccccc2Cl)n1 (stereo not given) | inactive | 
C[C@H](CCC(=O)O)[C@H]1CC[C@H]2[C@@H]3[C@H](O)C[C@@H]4C[C@H](O)CC[C@]4(C)[C@H]3CC[C@]12C | inactive | 
CC1(C)CCC(C)(C)c2cc(NC(=O)c3ccc(C(=O)O)cc3)ccc21 | 26.6 µM (active) | 
